Experiment [1] can be described thus: Drug repurposing screens with cells derived from glioblastoma tumor samples (AID 1345199). Further: nearly all actives have a fitted effect of over 40% in size. The following applies: GBM patient neurospheres viability, ATP luminescence, 48 h. An outline of the steps: (§1)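 Four patient lines of CD133+ GBM neurospheres were screened at several concentrations; hits were retested in those lines plus three slower-growing GBM lines, using 48-hour treatment and ATP-based viability.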

The test system of a further experiment is astro (control astrocytes). Described as above. The following applies: viability, ATP luminescence, 48 h; series mostly up to 45.9 µM. In outline:
as §1

Setting [2] is: at 45.9 µM (top of the series), tumour line B.
The mark [3] stands for this setting: at 45.9 µM (top of the series), tumour line D.
[4] abbreviates: at 46 µM (top of the series), tumour line A.
The mark [5] stands for this setting: at 46.1 µM (top of the series), tumour line C.
[6] abbreviates: at 20 µM (top of the series), tumour line C.
[7] abbreviates: at 21.2 µM (top of the series), tumour line B.
[8] abbreviates: at 21.2 µM (top of the series), tumour line D.
Where [9] appears, read: at 21.3 µM (top of the series), tumour line A.

SMILES strings stand for the structures. Inconclusive results are not listed. A number with no mark means an inactive call. The source made the active and inactive calls. The call rests on the fitted dose curve; in most records, active means well fitted inhibition curve with a large enough effect; inconclusive means small, poorly fitted or top-dose-only effect; inactive means flat fitted curve, though single readings scatter.

Data on 19 molecules can be found in PubChem BioAssay (NCATS).
On the % scale 0 is the no-effect control and ±100 the full control effect; potency means the concentration at half of the fitted maximal effect.

For `O=C(O)c1cc(N=Nc2ccc(O)c(C(=O)O)c2)ccc1O`, the activity, negative = cell killing in experiment [1] (setting [2]) was -10.7%; in experiment [1] (setting [3]), -13.9%; in experiment [1] (setting [4]) it was -13.2%; in experiment [1] (setting [5]), -29.5%. The Potency entry with astro is “inactive”.
Turning to `C=CC(=O)O`, the activity, negative = cell killing is -8.62% in experiment [1] (setting [2]), -6.79% in experiment [1] (setting [3]), -25.8% in experiment [1] (setting [4]) and -0.506% in experiment [1] (setting [5]). In addition, in the experiment with astro, the Potency result was “inactive”.
Regarding `C=CC[C@@H]1/C=C(\C)C[C@H](C)C[C@H](OC)[C@H]2O[C@@](O)(C(=O)C(=O)N3CCCC[C@H]3C(=O)O[C@H](/C(C)=C/[C@@H]3CC[C@@H](O)[C@H](OC)C3)[C@H](C)[C@@H](O)CC1=O)[C@H](C)C[C@@H]2OC`, the activity, negative = cell killing in experiment [1] (setting [2]) is -12.2%; in experiment [1] (setting [3]) it was -18.8%; in experiment [1] (setting [5]), -16.1%. Also, in experiment [1] (tumour line A), the Potency was 7.94 µM (active). The Potency entry in the experiment on astro is “inactive”.
As for `CCCOc1cc(N)ccc1C(=O)OCCN(CC)CC`, the activity, negative = cell killing in experiment [1] (setting [6]) is 3.99%; in experiment [1] (setting [7]), -3.15%; in experiment [1] (setting [8]), -24.1%; in experiment [1] (setting [9]), 3.16%. Further, the Potency entry with astro is “inactive”.
Regarding `O=C(O)c1ccc(NC2OC[C@@H](O)[C@H](O)[C@H]2O)cc1` (stereo not given in full), the activity, negative = cell killing is -2.93% in experiment [1] (setting [2]), 0.684% in experiment [1] (setting [3]), -26.5% in experiment [1] (setting [4]) and -13.1% in experiment [1] (setting [5]). For the same molecule, in the experiment on astro, the Potency result was “inactive”.
As for `CC[C@@H]1/C=C(\C)C[C@H](C)C[C@H](OC)[C@H]2O[C@@](O)(C(=O)C(=O)N3CCCC[C@H]3C(=O)O[C@H](/C(C)=C/[C@@H]3CC[C@@H](Cl)[C@H](OC)C3)[C@H](C)[C@@H](O)CC1=O)[C@H](C)C[C@@H]2OC`, the activity, negative = cell killing in experiment [1] (setting [2]) was -7.85%; in experiment [1] (setting [3]), -16.3%; in experiment [1] (setting [4]) it was -14.1%; in experiment [1] (setting [5]), -18.5%. In addition, in the experiment on astro, the Potency entry was “inactive”.
Turning to `Nc1nc2c(c(=O)[nH]1)N(C=O)C(CNc1ccc(C(=O)N[C@@H](CCC(=O)O)C(=O)O)cc1)CN2` (stereo not given in full), the activity, negative = cell killing in experiment [1] (setting [6]) is -2.81%; in experiment [1] (setting [7]), -5.52%; in experiment [1] (setting [8]), -5.96%; in experiment [1] (setting [9]), -10.3%. The Potency entry in the experiment with astro is “inactive”.
Turning to `CC(=O)Nc1ccc(OC(C)=O)cc1`, the activity, negative = cell killing was -2.78% in experiment [1] (setting [2]), 2.27% in experiment [1] (setting [3]), -21% in experiment [1] (setting [4]) and -27.8% in experiment [1] (setting [5]). The Potency result in the experiment with astro was “inactive”.
As for `CC(=O)Nc1c(I)c(C(=O)N[C@H]2C(O)O[C@H](CO)[C@@H](O)[C@@H]2O)c(I)c(N(C)C(C)=O)c1I` (stereo not given in full), the activity, negative = cell killing in experiment [1] (setting [6]) was -5.11%; in experiment [1] (setting [7]) it was -5.7%; in experiment [1] (setting [8]), -16.2%; in experiment [1] (setting [9]) it was -16.4%. In addition, the Potency entry with astro is “inactive”.
With `C=N[C@@H](C(=O)N[C@@H]1C(=O)N2[C@@H]1SC(C)(C)[C@@H]2C(=O)O)c1ccccc1`, the activity, negative = cell killing was -11% in experiment [1] (setting [2]), -11.4% in experiment [1] (setting [3]), -8.19% in experiment [1] (setting [4]) and -15.6% in experiment [1] (setting [5]). Further, in the experiment on astro, the Potency result is “inactive”.
For `O=[n+]1ccn([O-])c2ccccc21`, the activity, negative = cell killing in experiment [1] (setting [2]) was -6.39%; in experiment [1] (setting [3]) it was -13.6%; in experiment [1] (setting [4]) it was -22.5%; in experiment [1] (setting [5]), -17%. Also, in the experiment on astro, the Potency entry is “inactive”.
Taken in the same sequence, the figures for `CCN(CC)CCOC[C@H]1O[C@@H](O)[C@H](OCCN(CC)CC)[C@@H](O)[C@@H]1O` were -9.61%, -16.5%, -26.4%, -24.8% and “inactive”.
In the case of `FC(F)(F)C(F)(F)C(F)(F)C(F)(F)C(F)(F)F`, the activity, negative = cell killing in experiment [1] (setting [2]) is 3%; in experiment [1] (setting [3]) it was -24.7%; in experiment [1] (setting [4]), -8.67%; in experiment [1] (setting [5]) it was -13.9%. In the experiment on astro, the Potency result was “inactive”.
Consider `CC(=O)OCC(=O)[C@@]1(O)CC[C@H]2[C@@H]3CCC4=CC(=O)CC[C@]4(C)C3=CC[C@@]21C`, for which the activity, negative = cell killing is -7.95% in experiment [1] (setting [2]), 3.12% in experiment [1] (setting [3]), -15.3% in experiment [1] (setting [4]) and -8.95% in experiment [1] (setting [5]). Besides, in the experiment on astro, the Potency result was “inactive”.
In the case of `CC(/C=C/C=C(\C)C(=O)O[C@@H]1O[C@H](CO[C@@H]2O[C@H](CO)[C@@H](O)[C@H](O)[C@H]2O)[C@@H](O)[C@H](O)[C@H]1O)=C\C=C\C=C(C)\C=C\C=C(/C)C(=O)O[C@@H]1O[C@H](CO[C@@H]2O[C@H](CO)[C@@H](O)[C@H](O)[C@H]2O)[C@@H](O)[C@H](O)[C@H]1O`, the activity, negative = cell killing was -13.5% in experiment [1] (setting [2]), 5.42% in experiment [1] (setting [3]), -21.7% in experiment [1] (setting [4]) and 10.7% in experiment [1] (setting [5]). In addition, the Potency entry in the experiment with astro is “inactive”.
The like results for `COC(=O)CCC[N+](C)(C)C` were, in that order, 2.12%, -8.53%, -30.6%, -18.9% and “inactive”.
For `CC[C@H](CC[C@@H](C)[C@H]1CC[C@H]2[C@@H]3CC=C4C[C@@H](O)CC[C@]4(C)[C@H]3CC[C@]12C)C(C)C`, the activity, negative = cell killing in experiment [1] (setting [2]) was -10.4%; in experiment [1] (setting [3]), -2.23%; in experiment [1] (setting [4]) it was -16.4%; in experiment [1] (setting [5]), -13.1%. Besides, the Potency result in the experiment on astro was “inactive”.
For `NCCCC[C@H](N)C(=O)O`, the activity, negative = cell killing in experiment [1] (setting [2]) is -13.6%; in experiment [1] (setting [3]), 9.14%; in experiment [1] (setting [4]) it was -18.9%; in experiment [1] (setting [5]), 9.67%. Also, in the experiment on astro, the Potency result is “inactive”.
As to `CC(O)[C@@H]1NC(=O)[C@H](Cc2ccccc2)NC(=O)[C@H](C(C)O)NC(=O)[C@H](CCCCN)NC(=O)[C@H](Cc2c[nH]c3ccccc23)NC(=O)[C@H](Cc2ccccc2)NC(=O)[C@H](Cc2ccccc2)NC(=O)[C@H](CC(N)=O)NC(=O)[C@H](CCCCN)NC(=O)[C@@H](NC(=O)CNC(=O)[C@H](C)N)CSSC[C@@H](C(=O)O)NC(=O)[C@H](CO)NC1=O` (stereo not given in full), the activity, negative = cell killing was -13.9% in experiment [1] (setting [2]), -20.3% in experiment [1] (setting [3]), -21.3% in experiment [1] (setting [4]) and -3.11% in experiment [1] (setting [5]). In addition, the Potency result in the experiment with astro is “inactive”.
